Test results taken from the supplement of paper PMC11732987, “Enantioselective OTUD7B fragment discovery through chemoproteomics screening and high-throughput optimisation” (Communications Chemistry, 2025).

Assays:
Experiment in all cases: log2 ratio of Biotin-Ahx-Ub-VS probe labelling (fragment/DMSO); higher = less target engagement (more negative = stronger competition), active = hit call of the paper (q ≤ 0.05, log2 ratio ≤ -1)
Conditions in all cases: compound concentration: 200 uM; treatment time: 3 h
USP34 = USP34 (UniProt Q70CQ2)
In short: (§1)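 Triplicate samples of HEK293T lysate, 495 µg each, received fragment at 200 µM or vehicle for 3 h, followed by Biotin-Ahx-Ub-VS (0.5 µM final) for 1 h. After NeutrAvidin enrichment of labelled DUBs and LysC/trypsin digestion, peptides were run by diaPASEF LC-MS/MS. The values are average log2 fragment/vehicle ratios from global-median-normalised Spectronaut label-free quantities, tested by unpaired t-test on proteins having ≥2 unique peptides.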

USP36 = biological target: T1, USP36 (UniProt Q9P275)
T1 sequence (whole entry): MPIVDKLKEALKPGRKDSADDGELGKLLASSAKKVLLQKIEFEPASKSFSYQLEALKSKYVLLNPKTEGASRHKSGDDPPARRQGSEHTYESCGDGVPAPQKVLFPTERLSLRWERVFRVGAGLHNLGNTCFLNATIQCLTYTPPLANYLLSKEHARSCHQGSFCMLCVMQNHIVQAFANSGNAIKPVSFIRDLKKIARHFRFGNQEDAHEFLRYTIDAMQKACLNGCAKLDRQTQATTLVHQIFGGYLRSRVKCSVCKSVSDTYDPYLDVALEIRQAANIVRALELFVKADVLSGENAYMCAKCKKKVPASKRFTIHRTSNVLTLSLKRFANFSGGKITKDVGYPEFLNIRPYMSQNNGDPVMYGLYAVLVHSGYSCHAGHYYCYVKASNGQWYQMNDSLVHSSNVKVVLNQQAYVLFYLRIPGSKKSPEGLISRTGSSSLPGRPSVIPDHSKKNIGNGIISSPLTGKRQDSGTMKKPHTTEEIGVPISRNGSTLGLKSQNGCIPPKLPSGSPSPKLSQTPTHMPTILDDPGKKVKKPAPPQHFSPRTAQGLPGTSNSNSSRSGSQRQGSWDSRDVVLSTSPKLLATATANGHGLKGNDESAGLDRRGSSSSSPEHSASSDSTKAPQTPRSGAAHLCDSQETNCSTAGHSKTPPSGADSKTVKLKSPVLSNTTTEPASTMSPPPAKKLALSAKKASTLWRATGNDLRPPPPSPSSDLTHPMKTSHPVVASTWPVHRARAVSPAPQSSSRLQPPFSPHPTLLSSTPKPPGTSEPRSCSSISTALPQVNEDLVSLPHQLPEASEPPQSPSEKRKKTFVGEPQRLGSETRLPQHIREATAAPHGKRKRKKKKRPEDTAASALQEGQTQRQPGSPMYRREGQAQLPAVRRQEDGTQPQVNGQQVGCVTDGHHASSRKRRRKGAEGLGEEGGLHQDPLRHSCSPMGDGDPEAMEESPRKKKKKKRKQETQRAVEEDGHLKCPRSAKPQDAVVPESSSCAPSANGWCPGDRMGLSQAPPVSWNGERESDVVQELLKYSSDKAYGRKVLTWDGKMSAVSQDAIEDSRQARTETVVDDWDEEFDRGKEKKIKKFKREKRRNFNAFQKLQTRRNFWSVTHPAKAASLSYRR
In short: as §1

USP38 = biological target: T2, USP38 (UniProt Q8NB14)
T2 sequence (whole entry): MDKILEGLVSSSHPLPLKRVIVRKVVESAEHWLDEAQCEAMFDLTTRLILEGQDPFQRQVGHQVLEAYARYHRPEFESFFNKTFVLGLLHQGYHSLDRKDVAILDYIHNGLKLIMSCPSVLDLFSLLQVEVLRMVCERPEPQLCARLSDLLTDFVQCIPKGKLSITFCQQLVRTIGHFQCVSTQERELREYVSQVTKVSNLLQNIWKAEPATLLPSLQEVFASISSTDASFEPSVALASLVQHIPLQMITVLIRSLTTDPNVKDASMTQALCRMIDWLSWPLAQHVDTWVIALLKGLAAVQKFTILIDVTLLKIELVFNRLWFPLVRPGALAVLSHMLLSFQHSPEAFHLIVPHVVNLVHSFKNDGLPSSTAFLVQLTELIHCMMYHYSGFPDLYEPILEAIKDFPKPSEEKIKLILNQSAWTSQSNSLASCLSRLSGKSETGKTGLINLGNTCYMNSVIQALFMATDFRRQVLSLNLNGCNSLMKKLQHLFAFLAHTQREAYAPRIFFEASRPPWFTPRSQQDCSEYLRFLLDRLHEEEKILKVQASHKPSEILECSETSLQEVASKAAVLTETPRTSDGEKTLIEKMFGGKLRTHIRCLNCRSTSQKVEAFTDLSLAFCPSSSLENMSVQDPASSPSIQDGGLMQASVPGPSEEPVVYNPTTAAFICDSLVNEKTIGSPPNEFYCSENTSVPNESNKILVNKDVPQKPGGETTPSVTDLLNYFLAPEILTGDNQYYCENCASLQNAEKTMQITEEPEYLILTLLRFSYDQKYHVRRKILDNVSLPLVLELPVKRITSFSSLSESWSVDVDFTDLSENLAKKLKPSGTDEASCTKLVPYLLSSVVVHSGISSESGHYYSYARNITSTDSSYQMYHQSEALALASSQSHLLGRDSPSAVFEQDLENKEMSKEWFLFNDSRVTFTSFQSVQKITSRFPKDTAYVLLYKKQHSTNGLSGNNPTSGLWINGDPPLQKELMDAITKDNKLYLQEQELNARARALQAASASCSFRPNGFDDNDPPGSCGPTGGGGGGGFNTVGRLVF
In short: as §1

USP39 = biological target: T3, USP39 (UniProt Q53GS9)
T3 sequence (whole entry): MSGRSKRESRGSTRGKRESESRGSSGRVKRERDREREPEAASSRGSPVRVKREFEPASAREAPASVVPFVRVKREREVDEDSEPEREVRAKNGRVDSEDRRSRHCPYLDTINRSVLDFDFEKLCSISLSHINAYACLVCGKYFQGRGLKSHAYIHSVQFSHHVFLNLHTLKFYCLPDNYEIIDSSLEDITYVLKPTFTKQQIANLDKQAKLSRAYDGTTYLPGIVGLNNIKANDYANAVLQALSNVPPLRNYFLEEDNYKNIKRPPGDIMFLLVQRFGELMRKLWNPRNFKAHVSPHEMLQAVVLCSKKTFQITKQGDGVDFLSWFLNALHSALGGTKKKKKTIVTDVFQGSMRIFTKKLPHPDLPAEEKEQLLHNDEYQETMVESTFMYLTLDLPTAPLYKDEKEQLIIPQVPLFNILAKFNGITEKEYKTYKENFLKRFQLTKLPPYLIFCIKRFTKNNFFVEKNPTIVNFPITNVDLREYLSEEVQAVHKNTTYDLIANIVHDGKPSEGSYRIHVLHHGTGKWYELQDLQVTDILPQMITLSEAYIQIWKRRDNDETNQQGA
In short: as §1

USP4 = biological target: T4, USP4 (UniProt Q13107)
T4 sequence (whole entry): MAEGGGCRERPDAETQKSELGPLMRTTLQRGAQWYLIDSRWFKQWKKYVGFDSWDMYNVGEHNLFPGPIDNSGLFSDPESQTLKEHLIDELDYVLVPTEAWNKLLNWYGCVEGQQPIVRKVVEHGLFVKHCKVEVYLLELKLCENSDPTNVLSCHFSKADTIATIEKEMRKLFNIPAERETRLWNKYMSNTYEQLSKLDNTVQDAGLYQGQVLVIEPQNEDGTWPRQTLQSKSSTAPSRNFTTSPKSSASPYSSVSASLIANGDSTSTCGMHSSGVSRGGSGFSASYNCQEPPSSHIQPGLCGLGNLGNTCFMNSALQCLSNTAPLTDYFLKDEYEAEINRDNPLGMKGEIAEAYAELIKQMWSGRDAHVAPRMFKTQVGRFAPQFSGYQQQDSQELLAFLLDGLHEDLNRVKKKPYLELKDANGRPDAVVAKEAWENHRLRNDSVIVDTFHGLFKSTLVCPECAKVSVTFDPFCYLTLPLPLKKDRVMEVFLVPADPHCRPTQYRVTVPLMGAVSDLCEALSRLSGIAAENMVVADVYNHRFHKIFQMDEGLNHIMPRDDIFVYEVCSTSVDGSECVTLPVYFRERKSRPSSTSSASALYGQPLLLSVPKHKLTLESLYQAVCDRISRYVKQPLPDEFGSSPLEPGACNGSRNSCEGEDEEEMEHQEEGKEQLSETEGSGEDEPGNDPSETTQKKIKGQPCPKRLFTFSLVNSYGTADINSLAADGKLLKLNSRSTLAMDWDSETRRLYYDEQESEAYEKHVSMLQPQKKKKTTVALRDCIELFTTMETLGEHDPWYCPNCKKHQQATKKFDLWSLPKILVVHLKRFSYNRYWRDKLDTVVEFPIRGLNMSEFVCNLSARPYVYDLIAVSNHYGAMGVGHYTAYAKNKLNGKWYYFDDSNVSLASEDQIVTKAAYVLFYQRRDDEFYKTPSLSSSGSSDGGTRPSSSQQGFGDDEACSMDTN
In short: as §1

Measured: log2 ratio of Biotin-Ahx-Ub-VS probe labelling

Sequence of USP34 (Q70CQ2 whole entry, the tested form may be a part): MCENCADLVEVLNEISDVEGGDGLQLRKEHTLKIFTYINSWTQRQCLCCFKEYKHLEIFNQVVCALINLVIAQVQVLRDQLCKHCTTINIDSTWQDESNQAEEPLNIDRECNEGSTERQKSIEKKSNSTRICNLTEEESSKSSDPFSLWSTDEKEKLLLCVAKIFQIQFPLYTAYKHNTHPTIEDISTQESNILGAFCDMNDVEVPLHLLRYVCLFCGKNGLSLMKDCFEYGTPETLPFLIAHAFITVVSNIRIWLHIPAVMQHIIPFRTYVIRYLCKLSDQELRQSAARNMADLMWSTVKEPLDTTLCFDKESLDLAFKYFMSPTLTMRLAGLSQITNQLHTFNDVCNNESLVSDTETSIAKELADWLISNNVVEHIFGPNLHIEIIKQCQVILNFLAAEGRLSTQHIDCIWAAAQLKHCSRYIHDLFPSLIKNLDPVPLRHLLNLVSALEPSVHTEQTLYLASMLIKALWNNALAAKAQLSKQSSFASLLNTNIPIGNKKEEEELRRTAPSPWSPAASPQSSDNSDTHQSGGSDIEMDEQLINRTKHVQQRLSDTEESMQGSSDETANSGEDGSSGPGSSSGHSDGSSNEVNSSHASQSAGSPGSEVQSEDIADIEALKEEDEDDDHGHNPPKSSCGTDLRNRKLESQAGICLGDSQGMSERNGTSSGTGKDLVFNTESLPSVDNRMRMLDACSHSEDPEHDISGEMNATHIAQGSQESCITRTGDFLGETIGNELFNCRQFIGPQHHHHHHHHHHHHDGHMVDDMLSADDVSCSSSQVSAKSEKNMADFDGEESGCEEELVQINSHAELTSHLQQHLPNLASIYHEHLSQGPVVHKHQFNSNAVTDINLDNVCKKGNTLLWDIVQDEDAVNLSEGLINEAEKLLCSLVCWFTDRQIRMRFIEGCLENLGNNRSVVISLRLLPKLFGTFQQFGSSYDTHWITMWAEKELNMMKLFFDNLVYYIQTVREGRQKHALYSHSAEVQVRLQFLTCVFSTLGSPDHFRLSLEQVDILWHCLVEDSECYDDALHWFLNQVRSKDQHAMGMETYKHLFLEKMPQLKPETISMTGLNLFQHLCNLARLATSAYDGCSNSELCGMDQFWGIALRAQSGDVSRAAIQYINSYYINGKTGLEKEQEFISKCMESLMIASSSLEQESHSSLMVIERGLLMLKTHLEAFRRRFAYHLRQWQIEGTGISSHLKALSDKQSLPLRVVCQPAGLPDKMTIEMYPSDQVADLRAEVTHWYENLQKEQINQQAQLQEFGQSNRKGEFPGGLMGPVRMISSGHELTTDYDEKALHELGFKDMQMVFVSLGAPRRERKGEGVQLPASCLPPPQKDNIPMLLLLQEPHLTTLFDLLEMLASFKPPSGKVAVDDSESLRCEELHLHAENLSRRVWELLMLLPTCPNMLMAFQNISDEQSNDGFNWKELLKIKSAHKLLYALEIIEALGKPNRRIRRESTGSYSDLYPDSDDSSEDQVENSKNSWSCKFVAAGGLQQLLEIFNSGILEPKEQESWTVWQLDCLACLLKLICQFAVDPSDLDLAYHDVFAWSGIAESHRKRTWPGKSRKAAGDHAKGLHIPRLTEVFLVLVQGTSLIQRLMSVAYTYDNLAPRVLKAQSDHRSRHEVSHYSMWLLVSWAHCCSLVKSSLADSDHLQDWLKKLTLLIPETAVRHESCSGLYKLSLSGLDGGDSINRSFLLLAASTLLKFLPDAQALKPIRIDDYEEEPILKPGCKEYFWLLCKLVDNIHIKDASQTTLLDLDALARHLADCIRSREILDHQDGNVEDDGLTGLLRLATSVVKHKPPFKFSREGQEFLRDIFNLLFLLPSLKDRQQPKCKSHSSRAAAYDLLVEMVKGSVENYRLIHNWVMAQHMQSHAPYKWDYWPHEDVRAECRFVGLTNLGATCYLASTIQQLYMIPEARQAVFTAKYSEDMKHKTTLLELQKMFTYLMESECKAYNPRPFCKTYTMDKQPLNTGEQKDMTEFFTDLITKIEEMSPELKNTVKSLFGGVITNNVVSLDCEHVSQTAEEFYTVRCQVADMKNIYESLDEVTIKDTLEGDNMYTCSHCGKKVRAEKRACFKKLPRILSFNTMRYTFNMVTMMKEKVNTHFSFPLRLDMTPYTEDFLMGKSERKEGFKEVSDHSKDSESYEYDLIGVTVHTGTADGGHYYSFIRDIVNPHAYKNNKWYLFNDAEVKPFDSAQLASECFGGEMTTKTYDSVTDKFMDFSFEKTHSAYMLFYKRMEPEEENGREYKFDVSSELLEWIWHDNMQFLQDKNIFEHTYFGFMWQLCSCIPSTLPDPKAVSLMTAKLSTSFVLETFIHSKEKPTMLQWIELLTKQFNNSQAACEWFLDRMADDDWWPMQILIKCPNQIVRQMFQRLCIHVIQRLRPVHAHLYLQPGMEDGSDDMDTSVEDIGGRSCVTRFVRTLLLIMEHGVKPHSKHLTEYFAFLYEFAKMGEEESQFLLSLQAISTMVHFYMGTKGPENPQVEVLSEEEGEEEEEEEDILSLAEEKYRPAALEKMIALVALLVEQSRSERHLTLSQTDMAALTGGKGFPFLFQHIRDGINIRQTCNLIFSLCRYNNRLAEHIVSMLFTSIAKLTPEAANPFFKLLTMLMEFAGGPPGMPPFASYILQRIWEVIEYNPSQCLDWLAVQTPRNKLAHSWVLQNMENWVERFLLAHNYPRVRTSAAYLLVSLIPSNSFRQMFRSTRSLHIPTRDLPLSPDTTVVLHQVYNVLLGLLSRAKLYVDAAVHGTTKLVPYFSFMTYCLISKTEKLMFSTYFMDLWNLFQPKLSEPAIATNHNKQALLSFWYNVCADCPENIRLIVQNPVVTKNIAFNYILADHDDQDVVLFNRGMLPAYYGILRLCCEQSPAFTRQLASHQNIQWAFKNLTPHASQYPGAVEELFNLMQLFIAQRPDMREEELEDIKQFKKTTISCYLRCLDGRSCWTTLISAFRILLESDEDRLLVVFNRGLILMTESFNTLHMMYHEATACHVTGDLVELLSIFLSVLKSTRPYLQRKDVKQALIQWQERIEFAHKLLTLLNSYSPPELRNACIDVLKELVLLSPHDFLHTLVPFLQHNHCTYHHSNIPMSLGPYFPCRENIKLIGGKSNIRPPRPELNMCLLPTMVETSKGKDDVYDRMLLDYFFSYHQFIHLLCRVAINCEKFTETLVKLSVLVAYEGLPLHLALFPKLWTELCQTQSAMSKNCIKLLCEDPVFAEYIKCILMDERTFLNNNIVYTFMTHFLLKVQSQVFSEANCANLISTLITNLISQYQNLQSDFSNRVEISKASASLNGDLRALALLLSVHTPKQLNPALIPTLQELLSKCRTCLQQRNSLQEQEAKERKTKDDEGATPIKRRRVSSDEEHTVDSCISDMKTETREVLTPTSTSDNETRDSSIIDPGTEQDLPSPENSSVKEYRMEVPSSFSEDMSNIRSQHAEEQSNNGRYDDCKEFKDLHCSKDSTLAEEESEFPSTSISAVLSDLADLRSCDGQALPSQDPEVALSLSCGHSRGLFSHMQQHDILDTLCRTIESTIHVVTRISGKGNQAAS

Cl.Cn1ncc2c1CC(NC(=O)CCl)CC2 (stereo not given)
inactive: USP34 0.0665 | USP36 -0.0622 | USP38 0.034 | USP39 -0.0219 | USP4 0.0879
